SMILES strings stand for the structures. Several values for one entry are separate records, joined by “and”; a condition that tells them apart may be missing. Equal entries are not always repeated. This is part of a sample that, as a whole, favours compounds with a hit. Of some 83,000 tested, about 20% had one in any assay.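 Cell lines were cultured in 96-well plates, exposed to a single compound concentration, and assessed for percent growth 48 hours later.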 Activity calls are given as the source filed them.

The test system of this experiment is TK-10 renal. The experiment in a line: NCI-60 one-dose screen, 48 h (100 = growth as untreated, 0 = no growth, -100 = all killed). The settings on record: 10 µM unless noted. On the procedure:
Growth inhibition of the TK-10 human tumor cell line is measured as a screen for anti-cancer activity. Cells are grown in 96 well plates and exposed to the test compound for 48 hours. Compounds are tested at a single concentration, which is 10^-5 M for most compounds. The reported endpoint is percent growth (GI% or GIPRCNT), where numbers from 0 - 100% represent growth inhibition, and numbers from -100% - 0 represent cell death. For example, a value of 40 represents 60% growth inhibition. A value of 0 means no net growth occurred over the course of the experiment. A value of -40 indicates 40% of cells at the beginning of the experiment died by the end of the experiment. A value of -100 means all cells are dead at the end of the experiment.
NCI-60 Human Tumor Cell Lines Screen was performed using the standard one-dose NCI protocol, which is described in more detail at https://dtp.cancer.gov/discovery_development/nci-60/default.htm.
Compounds with GIPRCNT values below 10 were considered active. Activity score was based on GIPRCNT using the following formula: […]
Score is 0 for GIPRCNT values of 100 or above, 50 for GIPRCNT values of 0, and 100 for GIPRCNT values of -100.
Turning to `O=C1/C(=C/c2ccccc2F)CNC/C1=C\c1ccccc1F`, the growth is -4.87% (active).

Consider `O=c1oc2ccccc2cc1-c1csc(N=Nc2c(O)[nH]c3ccc(Cl)cc23)n1`, for which the growth was 106% (inactive).

In the case of `CCCCCCCCCCCCCCNc1nc(CO)ncc1-c1ccc(C(F)(F)F)cc1`, the growth was 98.9% (inactive).

As to `COC(=O)[C@H]1CCCN1C(=O)[C@H]1CCCN1C(=O)[C@@H](Cc1c[nH]c2ccccc12)NC(=S)Nc1cc(C(F)(F)F)cc(C(F)(F)F)c1`, the growth is 78.4% (inactive).

Regarding `Clc1ccc2c(N3CCN(c4ccnc(NC5CCCCC5)n4)CC3)ccnc2c1`, the growth is 61.1% (inactive).

As for `O=C1N/C(=C\c2ccccc2)c2ncccc21`, the growth was 121% (inactive).

Take `CCCCC(CCCC)(S(=O)(=O)CC)S(=O)(=O)CC`: the growth is 99.2% (inactive).

For the compound `O=C1/C(=C/c2ccc(Oc3ccccc3)cc2)N=C(c2ccccc2)N1CCc1cccs1`, the growth is 80.6% (inactive).

With `CS(=O)(=O)Nc1cccc(C(=O)NCc2ccc(N3CCOCC3)cc2)c1`, the growth was 93.3% (inactive).

For `CC1(C)CC(=O)C2=C(C1)Nc1cc3c(cc1C2c1ccc(F)cc1)OCO3` (stereo not given), the growth is 99.4% (inactive).

Regarding `Cc1nc2cc(Nc3nc(NCCO)nc(Nc4ccc(F)cc4)n3)ccc2n1Cc1ccccc1`, the growth is 133% (inactive).

As to `Cc1cc(=O)c2c(C)ccc(C)c2[nH]1`, the growth is 108% (inactive).

As for `O=c1c(-c2ccc3c(c2)OCO3)coc2c3c(ccc12)OCO3`, the growth was -27.5% [100 µM] (active) and -100% [100 µM] (active).

Turning to `c1ccc2c(c1)oc1cc3c(cc12)nnc1cccn13`, the growth is 122% (inactive).

In the case of `Cc1c(C)n(CC(O)CNC2CCCCC2C)c2ccccc12` (stereo not given), the growth was -76.3% (active).

With `O=C1CC(c2ccsc2)c2snc(-c3ccc(Cl)cc3)c2N1` (stereo not given), the growth is 53.8% (inactive).

For `FCOC(C(F)(F)F)C(F)(F)F`, the growth was 91.1% (inactive).

For the compound `COc1ccc(OC)c(/C=C2\Oc3cc(O)ccc3C2=O)c1`, the growth was 103% (inactive).

In the case of `O=C(Nc1ccc(Cl)c(Cl)c1)NC(CO)(CO)CO`, the growth is 113% (inactive).

For the compound `O=C1c2ccccc2-c2nnc(-c3ccc(Br)cc3)cc21`, the growth was 119% (inactive).

For `CC(C)=CCC/C(C)=C/CC/C(C)=C/CC/C(C)=C/C=C/C=C(\C)CC/C=C(\C)CC/C=C(\C)CCC=C(C)C`, the growth is 106% [100 µM] (inactive) and -87% [100 µM] (active).

Consider `CCCC(=O)Oc1c2ccsc2c(OC(=O)CCC)c2ccsc12`, for which the growth is -72.5% [100 µM] (active) and -100% [100 µM] (active).

`O=c1[nH]c(=S)c2c(n1CCCO)CCC2`: the growth was 102% (inactive).

In the case of `CC(=O)N(CC(O)CO)c1c(I)c(C(=O)NCCO)c(I)c(C(=O)NCC(O)CO)c1I` (stereo not given), the growth is 114% (inactive).

On to `C=C1C(=O)OC2/C=C(/C)C3(O)OC(C)(CC(OC(=O)C(C)C)C12)CC3OC(C)=O` (stereo not given), for which the growth was -95.3% [100 µM] (active).

Consider `CCCCCCCCCCCCCC1=C(O)C(=O)C(CC2=C(O)C(=O)C(CCCCCCCCCCCCC)=C(O)C2=O)=C(O)C1=O`, for which the growth is 33% [100 µM] (inactive) and -1.5% [100 µM] (active).

As for `O=C(O)c1cnccc1-c1cc(=O)[nH]n1-c1ccccc1`, the growth was 53.2% [100 µM] (inactive) and -7.14% [100 µM] (active).

Take `COc1cccc(C2C3=C(COC3=O)N(CCO)c3cc4c(cc32)CCC4)c1` (stereo not given): the growth was 53.8% (inactive).

As to `Oc1ccc(Cl)cc1CNc1nc2ccccc2[nH]1`, the growth is 88.2% (inactive).

Take `COc1cccc(Nc2nc(NCCO)c3ccccc3n2)c1`: the growth is 106% (inactive).

In the case of `Cc1ccc2nc(NC(=O)CSC(=S)N3CCN(C)CC3)sc2c1`, the growth is 122% (inactive).

On to `CCOc1cc2c(cc1O)C(=O)C[C@@H]1[C@@H]2CC[C@]2(C)[C@@H](O)CC[C@@H]12`, for which the growth was 38.8% [100 µM] (inactive) and -2.4% [100 µM] (active).

Consider `C=C1CC(O)C2C(=C)C(=O)OC2C2C(C)C(=O)CC12` (stereo not given), for which the growth was -95.6% [100 µM] (active) and -97% [100 µM] (active).

For `CCC1CC(C)C(O)/C=C/C=C/CC(C)OC(=O)CC(O)C(OC)C1OC1OC(C)CC(O)(C(C)=O)C1O` (stereo not given), the growth is 62.1% [100 µM] (inactive) and 38.8% [100 µM] (inactive).

On to `O=C1NC(=S)NC1C(Cc1ccccc1)c1ccco1` (stereo not given), for which the growth was 80.1% [100 µM] (inactive) and 73% [100 µM] (inactive).

Regarding `Oc1cccc(Nc2nc(-c3ccccn3)cs2)c1`, the growth is 111% (inactive).

On to `O=[N+]([O-])c1cccc(-c2ncnc(-c3cccc([N+](=O)[O-])c3)n2)c1`, for which the growth was 38.8% [100 µM] (inactive) and -100% [100 µM] (active).

Turning to `CCCCc1ccc(NC(=O)C(F)(F)F)cc1`, the growth was 95.4% (inactive).

With `Cc1cc(N2CCCC2)c([N+](=O)[O-])cc1[N+](=O)[O-]`, the growth was 89.8% [100 µM] (inactive) and 75.9% [100 µM] (inactive).

For `Cc1nn(-c2ccccc2)c2nc3nc4c(c(N)c3c(-c3ccc(Cl)cc3)c12)CCCC4`, the growth was 112% (inactive).
